Source: PubChem BioAssay (National Center for Advancing Translational Sciences (NCATS))
Most compounds without a hit are left out; they make up all but 2.4% or so of the library.
TDP1 inh: blocks human tyrosyl-DNA phosphodiesterase 1; recombinant TDP1, AlphaScreen DNA substrate cleavage; Potency, µM (highest dose often 130 µM), inactives show at the highest dose activity change, negative = inhibition, most hits filed as inhibitors; 0.28% of 350,000 active; AID 485290; note: potency is the fitted concentration of half-maximal effect; % is set by controls: 0 for no effect and ±100 for the full control effect; nearly all actives have a fitted effect of over 40% in size
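Here, a 5' biotin and 3' phosphotyrosine-FITC DNA oligonucleotide reports Tdp1 activity: intact substrate bridges AlphaScreen beads, while cleavage leaves a 3' phosphate and drops signal. All incubations at room temperature.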
POLB inh: inhibitors of human DNA polymerase beta. Pol beta primer extension/strand displacement, fluorescence kinetic. 1.3% of 340,000 active. Potency, µM (series often up to 114 µM), without a hit: top-dose activity change, negative = inhibition, usual class: inhibitors. P06746; note: potency is the fitted concentration of half-maximal effect; % is set by controls: 0 for no effect and ±100 for the full control effect
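Curves were derived by four-parameter Hill fits of normalized qHTS data. The kinetic fluorescent primer-extension read was taken at 0 and 10 min after 50 nM substrate, following a 15 min room-temperature preincubation of 10 nM enzyme with compounds.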
POLI inh: blocks human DNA polymerase iota activity | 1% of 390,000 active | Potency, µM (series often up to 115 µM), for inactives: top-dose activity, negative = inhibition, usual class: inhibitors | Pol iota fluorescent replication assay, 10 min | Q9UNA4 | AID 588590; note: potency is the fitted concentration of half-maximal effect
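Pol iota at 10 nM preincubated 15 min with compounds at room temperature; reaction started with fluorescent substrate, 50 nM final. Fluorescence read kinetically at 0 and 10 min; buffer-only wells as negative control.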
Pol eta inh-1: inhibitors of human DNA polymerase eta; recombinant Pol eta, fluorescent DNA replication assay; Potency, µM (titrated, usually from 114 µM), without a hit: top-dose activity change, negative = inhibition, usual class: inhibitors; 1.2% of 390,000 active; AID 588591; note: potency is the fitted concentration of half-maximal effect; % is set by controls: 0 for no effect and ±100 for the full control effect
Target sequence (Q9Y253 whole entry, looked up): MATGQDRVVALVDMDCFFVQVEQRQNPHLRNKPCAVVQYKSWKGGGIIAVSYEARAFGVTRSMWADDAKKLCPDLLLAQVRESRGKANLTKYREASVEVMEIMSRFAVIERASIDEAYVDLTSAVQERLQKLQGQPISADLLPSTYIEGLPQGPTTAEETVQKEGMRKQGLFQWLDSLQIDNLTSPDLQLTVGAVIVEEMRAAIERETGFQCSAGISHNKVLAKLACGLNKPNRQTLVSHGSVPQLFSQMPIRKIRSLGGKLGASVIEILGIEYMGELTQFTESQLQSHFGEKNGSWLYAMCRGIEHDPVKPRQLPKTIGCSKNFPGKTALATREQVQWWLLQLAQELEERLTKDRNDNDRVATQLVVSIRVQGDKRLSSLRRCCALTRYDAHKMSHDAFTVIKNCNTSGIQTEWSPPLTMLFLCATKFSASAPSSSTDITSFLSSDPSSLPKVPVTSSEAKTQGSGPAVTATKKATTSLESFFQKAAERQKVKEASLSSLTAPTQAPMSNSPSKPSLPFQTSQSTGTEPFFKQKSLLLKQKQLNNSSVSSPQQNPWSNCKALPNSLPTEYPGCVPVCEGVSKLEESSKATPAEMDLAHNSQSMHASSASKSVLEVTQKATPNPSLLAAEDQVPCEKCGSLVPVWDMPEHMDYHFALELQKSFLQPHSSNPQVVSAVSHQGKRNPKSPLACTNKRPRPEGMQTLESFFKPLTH
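Fluorescent replication assay: 50 nM final substrate added after a 15 min room-temperature compound preincubation with 10 nM enzyme. Signal taken at 0 min and again at 10 min.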
Pol kappa inh-1: DNA polymerase kappa (human) inhibition | Q9UBT6 | Potency, µM (highest dose often 107 µM), for inactives: at the top dose activity, negative = inhibition, hits mostly inhibitors | 0.53% of 400,000 active | AID 588579 | purified Pol kappa, fluorescent DNA synthesis assay, 10 min; note: potency is the fitted concentration of half-maximal effect; % is set by controls: 0 for no effect and ±100 for the full control effect
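Pol kappa 10 nM + cpd, 15 min RT; start w/ substrate 50 nM final; fluorescence kinetic read, 0 and 10 min. Neg ctrl: buffer, no enzyme.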
FEN1 inh-1: inhibitors of human flap endonuclease 1 | P39748 | 0.35% of 390,000 active | Potency, µM (doses to about 114 µM), without a hit: at the highest dose activity change, negative = inhibition, hits mostly inhibitors | Recombinant FEN1 flap cleavage, fluorescence, 15 min; note: potency is the fitted concentration of half-maximal effect; % is set by controls: 0 for no effect and ±100 for the full control effect; nearly all actives have a fitted effect of over 65% in size
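Compounds are tested as a concentration series against 10 nM FEN1; after a 15 min room-temperature preincubation, 50 nM substrate starts cleavage, with plate reads at 0 and 15 min. Normalized responses are fitted by a Hill equation.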
GALK inh confirm: galactokinase (human) inhibition, confirmation. shares compounds with Pol eta inh-1. purified GALK, Kinase-Glo ATP depletion luminescence. Potency, µM (top dose mostly 115 µM), for the others: at the top dose activity, negative = inhibition, usual class: inhibitors. 70% of 150 active. AID 2015
Redox cycling: redox cycling activity in phenol red-HRP assay; Potency, µM (titrated, usually from 115 µM), without a hit: at the top dose activity change, negative = H2O2 signal, most hits filed as inhibitors; AID 2035; shares compounds with Pol eta inh-1; 40% of 150 active; Phenol red-HRP H2O2 redox cycling, absorbance 600 nm
HEK293 tox: HEK-293 cytotoxicity, GALK inhibitor secondary; shares compounds with Pol eta inh-1; HEK-293 viability, ATP luminescence (CellTiter-Glo), 24/48 h; Potency, µM (titrated, usually from 46.1 µM), inactives show at the highest dose activity change, negative = cytotoxicity, hits mostly inhibitors; 10% of 170 active; AID 2547; note: potency is the fitted concentration of half-maximal effect; % is set by controls: 0 for no effect and ±100 for the full control effect
Pol kappa inh-2: confirmation of human DNA polymerase kappa inhibitors; shares compounds with Pol eta inh-1; purified Pol-kappa, fluorescent strand-displacement substrate; Potency, µM, usual class: inhibitors; 76% of 920 active; AID 720501; note: potency is the fitted concentration of half-maximal effect
Pol eta inh-2: confirmation of human DNA polymerase eta inhibitors; 64% of 2,600 active; shares compounds with Pol eta inh-1; Pol eta primer extension, TAMRA/BHQ fluorescence, 10 min; Potency, µM, hits mostly inhibitors; AID 720502; note: potency is the fitted concentration of half-maximal effect
FEN1 inh-2: FEN1 inhibition, cherry-pick retest | Potency, µM, hits mostly inhibitors | 79% of 880 active | FEN1 flap cleavage, TAMRA/BHQ2 fluorogenic DNA substrate | shares compounds with FEN1 inh-1; note: potency is the fitted concentration of half-maximal effect; nearly all actives have a fitted effect of over 60% in size
Starred values were filed as active, the others as inactive; u = inconclusive; x = no result shown; [ ] = another dose, or the depositor's remark. Calls come from the whole dose curve; as a rule, active = well fitted curve in the direction sought with a large enough effect; inconclusive = small, poorly fitted or top-dose-only effect, or another doubt; inactive = no such curve, though single readings can be large; an effect the other way counts as inactive or inconclusive.

SMILES	TDP1 inh	POLB inh	POLI inh	Pol eta inh-1	Pol kappa inh-1	FEN1 inh-1	Pol eta inh-2	FEN1 inh-2	others
O=[N+]([O-])c1ccccc1-c1ccc(/C=N/n2cnnc2)o1	-8%	8%	-5%[58.9 µM]	5%	-4%	-15%	x	x
O=c1nc(/C=C/c2ccc(-c3ccc(F)cc3)o2)cc(C(F)(F)F)[nH]1	5%	u	x	x	x	x	x	x
CCOC(=O)C1=C(COC(=O)c2ccc([N+](=O)[O-])s2)NC(=O)NC1C (stereo not given)	-4%	x	50µM*	40µM*	u	u	u	4.3*
Cc1sc2ncn(CC(=O)N(C)c3ccc(Br)cc3)c(=O)c2c1S(=O)(=O)N1CCC(C)CC1	0%	25%	-1%	u	-7%	-11%	x	x
COc1cc([N+](=O)[O-])cc(/C=C2/SC(=S)N(Cc3ccccc3)C2=O)c1O	x	18µM*	14µM*	u	-20%	16µM*	43*	21*	Pol kappa inh-2=19*
NS(=O)(=O)c1ccc(Oc2ccc(S(N)(=O)=O)cc2)cc1	1%	-2%	6%	-14%	-1%	-3%	x	x
COc1ccccc1-c1nnc(SC/C(O)=C(\C#N)c2nc3ccccc3[nH]2)n1C1CCCCC1	5%	-26%	10%	u	-6%	-9%	x	x
CCOc1cc(CNc2ccc(N3CCCCC3)cc2)cc(Br)c1OCC(=O)NC(C)(C)C	11%	1%	10%	-18%	-13%	5%	x	x
Cc1csc(N/N=C/c2ccc(O)c([N+](=O)[O-])c2)n1	u	25µM*	13µM*	7.1µM*	22µM*	79µM*	38*	67*
Nc1ccc2nc(-c3ccc(N)c(Cl)c3)[nH]c2c1	x	u	u	u	u	50µM*	x	21*
O=C(NNc1cc(N2CCOCC2)nc(N2CCOCC2)n1)c1ccc([N+](=O)[O-])cc1	0%	15%	6.3µM*	89µM*	-4%	-1%	x	u	GALK inh confirm=24µM*;Redox cycling=4.2µM*;HEK293 tox=-12%
CC(=O)c1ccc(NC(=O)c2ccc(N3CCCC3=O)cc2)cc1	-10%	x	13%	-4%	-11%	-1%	x	x
COc1ccc(CCNC(=O)COC(=O)c2ccc([N+](=O)[O-])o2)cc1	0%[56.1 µM]	x	u	u	-9%	u	x	17*
Cc1cccc(C)c1NC(=O)CS(=O)CC(=O)Nc1ccc(F)cc1F (stereo not given)	2%	8%	20%	1%	-16%	-4%	x	x
Cc1ccc(-n2c(C)cc(-c3csc(N)n3)c2C)cc1	6%	7%	13%	-7%	3%	-1%	x	x
